Here are results for 44 molecules from PubChem BioAssay AID720504 (National Center for Advancing Translational Sciences (NCATS), 2013).

Screen size: about 360,000 compounds; about 10,000 (2.8%) were called active. Not shown: some 4% with an inconclusive outcome. The entries come from a sample that favours actives as a whole. A number with no mark means an inactive call. Calls come from the whole dose curve; as a rule, active = well fitted inhibition curve with a large enough effect; inconclusive = small, poorly fitted or top-dose-only effect; inactive = flat fitted curve, though single readings scatter.
% is set by controls: 0 for no effect and ±100 for the full control effect; potency is the fitted concentration of half-maximal effect.

Serine/threonine-protein kinase PLK1 (Homo sapiens), sequence (P53350 whole entry, looked up, the tested form may be a part): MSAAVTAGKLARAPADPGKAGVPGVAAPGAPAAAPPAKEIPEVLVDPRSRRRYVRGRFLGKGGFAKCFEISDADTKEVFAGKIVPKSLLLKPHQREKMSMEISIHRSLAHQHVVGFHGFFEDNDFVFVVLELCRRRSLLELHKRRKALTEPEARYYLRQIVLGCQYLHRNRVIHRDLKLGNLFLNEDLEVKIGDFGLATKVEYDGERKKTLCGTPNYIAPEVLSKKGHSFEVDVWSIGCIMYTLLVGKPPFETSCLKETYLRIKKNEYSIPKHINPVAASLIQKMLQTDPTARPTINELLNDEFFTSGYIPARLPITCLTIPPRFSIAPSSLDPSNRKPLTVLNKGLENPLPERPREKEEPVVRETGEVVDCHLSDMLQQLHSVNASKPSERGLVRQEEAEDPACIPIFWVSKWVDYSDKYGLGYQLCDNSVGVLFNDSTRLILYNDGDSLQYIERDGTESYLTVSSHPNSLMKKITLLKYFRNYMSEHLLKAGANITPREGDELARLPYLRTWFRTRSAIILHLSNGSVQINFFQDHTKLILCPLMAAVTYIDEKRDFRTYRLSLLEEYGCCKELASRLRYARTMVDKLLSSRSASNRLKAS

The experiment concerns the target Serine/threonine-protein kinase PLK1 (Homo sapiens) (UniProt P53350). As to the kind of experiment: qHTS for Inhibitors of PLK1-PDB (polo-like kinase 1 - polo-box domain): Primary Screen. For max response, negative = inhibition: series mostly up to about 57 µM. Note: nearly all actives have a fitted effect of over 65% in size. The following applies: Plk1 PBD binding of FITC phosphopeptide, fluorescence polarization. The text has this:
The polo-like kinase 1 (Plk1) is a member of a conserved subfamily of serine / threonine protein kinases that plays a pivotal roles in cell proliferation. It has a C-terminal non-catalytic region called the polo-box domain (PBD) that plays a crucial role in the subcellular localization of the Plk1. […] Furthermore, depletion of the overexpressed Plk1 by RNAi efficiently induces apoptotic cell death in cancer and reduces tumor growth in mouse xenograft models. Thus, targeting Plk1 is an appealing strategy for anti-cancer therapy. Therefore, this project aimed to screen the Molecular Libraries Small Molecule Repository (MLSMR) using a novel approach to find inhibitors that target the Plk1 PBD instead of the conventional N-terminal catalytic domain. This project employed a fluorescence polarization (FP) assay using a FITC-conjugated phospho-9-mer (p-9-mer) peptide and purified human Plk1 PBD protein. The identified small molecule inhibitors of Plk1 PBD can then further be developed into useful tools for biomedical and clinical research that complements or replaces current relevant disease therapy. NIH Chemical Genomics Center [NCGC] NIH Molecular Libraries Probe Centers Network [MLPCN] MLPCN Grant: MH100728 Assay Submitter (PI): Kyung Lee, NCI
Four microliter of 25 nM FITC-p-9-mer + 60 nM Plk1 PBD in buffer solution (final concentrations 25 nM and 60 nM respectively) or 4 uL of 25 nM FITC-p-9-mer (final concentration 25 nM) in buffer will be dispensed into a 1,536 Greiner medium-binding black solid plate. Small molecules at final concentrations of 18 nM to 57 uM and positive control phospho-9-mer (sequence: Ac-PPLHSpTAI-NH2) at final concentrations 26 nM to 57 uM and phospho-13-mer (sequence: Ac-[…]pTAI-NH2) at final concentrations of 1 nM to 2.3 uM will be pin-transferred (23 nL) to the plate via a Kalypsys pin-tool robotics equipped with a 1,536-pin array. The reaction plate will be centrifuged for 1 min at 1000 rpm and incubated at room temperature for 10 min. The FITC fluorescence signals will be read using the PerkinElmer ViewLux plate reader at 480 / 20 nm excitation and 540 / 20 nm S and P polarization emission wavelengths. Reagent bottles will be kept submerged into 4 °C recirculating chiller bath and all liquid lines will be covered with aluminum foil to minimize degradation. Library plates will be screened starting from the lowest to the highest concentrations to minimize compound carryover. Vehicle only plates, with DMSO being pin-transferred instead of compound solutions, will be included regularly throughout the screen to record any systematic shifts in assay signal.
On the technique in general: Quantitative high-throughput screening tests each substance at several concentrations.
Turning to `COc1cc(CNC2CCCC2)c(Br)cc1OCc1ccccc1`, the max response, negative = inhibition is -0.667%.

For the molecule `O=C(COC(=O)c1cncc(Br)c1)Nc1ccc(S(=O)(=O)N2CCOCC2)cc1`, the max response, negative = inhibition was -5.27%.

`CCOC(=O)c1cc(C)nc(S(C)(=O)=O)c1C#N`: the max response, negative = inhibition was -3.21%.

In the case of `Cc1ccc(CNC(=O)Cc2cn(C)c3ccccc23)cc1`, the max response, negative = inhibition is -3.92%.

With `O=C1CCCc2nn(-c3ccccc3)nc21`, the max response, negative = inhibition is -8.07%.

Turning to `O=C(Nc1ccc(Cl)cc1)c1csc([C@@H]2O[C@H](CO)[C@H](O)[C@H](O)[C@H]2O)n1`, the max response, negative = inhibition is 2.4%.

For the molecule `CCN(CC)CCCC(C)n1c2nc(=O)[nH]c(=O)c-2nc2cc(Cl)ccc21` (centres undefined), the Potency is 0.752 µM (active).

Turning to `CCCCn1nnnc1C(c1cccc(OC)c1OC)N1CCN(C/C=C/c2ccccc2)CC1` (centres undefined), the max response, negative = inhibition is -4.93%.

With `O=[N+]([O-])c1ccc(N=Cc2c(O)ccc3ccccc23)cc1`, the Potency was 29.9 µM (active).

`COc1ccc(NC(=O)C2Cc3c(-c4ccc5c(c4)OCO5)ccnc3O2)cn1` (centres undefined): the max response, negative = inhibition is -5.75%.

Regarding `c1ccc2sc(NN=C3CCCC3)nc2c1`, the Potency was 26.7 µM (active).

Turning to `CCOC(=O)C(Sc1ncc(C#N)c(N)n1)C(C)C` (centres undefined), the Potency was 11.9 µM (active).

As for `Cc1cc(C(=O)N/N=C/c2ccc(O)c([N+](=O)[O-])c2)c(C)n1-c1ccc(F)cc1`, the max response, negative = inhibition was -24.1%.

For the molecule `CCOC(=O)C1=CCC2C(=O)N(Cc3ccccc3)C(=O)C12` (centres undefined), the max response, negative = inhibition is -2.51%.

With `O=C(NC(=S)Nc1ccccc1C(=O)O)c1ccc(-c2ccc(Br)cc2)o1`, the Potency was 13.4 µM (active).

`C[C@H]1CN([C@@H](C)CO)S(=O)(=O)c2ccc(-c3cccc(F)c3)cc2O[C@@H]1CN(C)C`: the max response, negative = inhibition is 2.78%.

As to `Cc1nc(C(=O)N2CCCC(C(=O)c3ccc(Cl)cc3)C2)cs1` (centres undefined), the Potency is 26.7 µM (active).

Take `COc1ccc(-n2ncc3c(SCC(=O)NNC(C)=O)ncnc32)cc1`: the max response, negative = inhibition is 4.95%.

On to `CCCNC(=O)C[C@@H]1CC[C@@H]2[C@H](COC[C@H](O)CN2C(=O)c2cc(Cl)cc(Cl)c2)O1`, for which the max response, negative = inhibition is -0.764%.

On to `COc1ccccc1N1CC(C(=O)Nc2nnc(SCC(=O)NC(C)C)s2)CC1=O` (centres undefined), for which the max response, negative = inhibition is -26.4%.

Turning to `C[C@H]1CN([C@@H](C)CO)C(=O)CCCn2cc(nn2)CO[C@@H]1CN(C)S(=O)(=O)c1ccccc1C#N`, the max response, negative = inhibition was -15.7%.

Consider `COc1ccc(OC)c(C(=O)NC2CCCc3c2cnn3-c2cc(C)cc(C)c2)c1` (centres undefined), for which the max response, negative = inhibition was -4.63%.

Turning to `C[C@H](CO)N1C[C@H](C)[C@H](CN(C)C(=O)c2ccncc2)OCc2ccccc2-c2c(n(C)c3ccccc23)C1=O`, the max response, negative = inhibition was -5.78%.

As to `COc1cccc(CNc2nc(NCc3cccs3)nc3ccsc23)c1`, the max response, negative = inhibition is -6.78%.

For `O=C(Oc1cccc(C(=S)N2CCOCC2)c1)c1cccc(Cl)c1`, the max response, negative = inhibition is -12.2%.

With `CCN(CC)C(=O)C1=C(C)N(Cc2ccc(C(C)(C)C)cc2)C(=O)C(CC(=O)NCc2cccc3ccccc23)C1` (centres undefined), the max response, negative = inhibition was -4.44%.

As for `Brc1ccc2nc(-c3ccccc3)c(Cc3ccccc3)n2c1`, the max response, negative = inhibition is -6.3%.

For `Cn1cc(CCC(=O)NC2CC2)c2ccccc21`, the max response, negative = inhibition is -19.7%.

`CC[C@@H](C)[C@H](NC(=O)CCc1c(C)c2cc3c4c(oc3c(C)c2oc1=O)CCCC4)C(=O)O`: the max response, negative = inhibition was -24%.

Regarding `CNC(=S)Nc1ccc([N+](=O)[O-])cc1`, the max response, negative = inhibition is -17.5%.

As to `Cc1nonc1C(=O)N/N=C/c1ccc(O)cc1`, the max response, negative = inhibition was -1.21%.

As to `CC(C)(C)c1cc(C(=O)NCc2cccnc2)ccn1`, the max response, negative = inhibition is -6.13%.

Consider `COc1cccc(CNC(=O)c2cccnc2Sc2ccc(Cl)cc2)c1`, for which the max response, negative = inhibition is -0.639%.

Take `O=C(Nc1ccc(N2CCCC2=O)cc1)c1cncc(Br)c1`: the max response, negative = inhibition is 6.3%.

With `O=C(Nc1ccc(N2CCCCC2)cc1)c1cc(S(=O)(=O)N2CCOCC2)ccc1F`, the max response, negative = inhibition was 1.97%.

As to `CC(=O)NC(c1ccccc1)c1nc(-c2ccccc2C)cs1` (centres undefined), the max response, negative = inhibition was -5.3%.

Regarding `CC(C)NC(=O)C1(C)CCCCN1Cc1cccc(C(F)(F)F)c1` (centres undefined), the max response, negative = inhibition was -6.04%.

Consider `COc1ccc([C@H]2N[C@]3(CCCN(CC4CCCCC4)C3=O)[C@H]3C(=O)N(C)C(=O)[C@@H]23)cc1`, for which the max response, negative = inhibition was -7.68%.

`COc1cc(C(=S)NCc2ccccc2)cc(Br)c1O`: the Potency is 4.23 µM (active).

Take `Cc1ccc(Cl)c(OCC(=O)NN2CCN(C)CC2)c1`: the Potency is 23.8 µM (active).

In the case of `COc1ccc(NC(=O)C2Cc3c(-c4cccc(NC(C)=O)c4)ccnc3O2)cc1OC` (centres undefined), the max response, negative = inhibition is -15.4%.

Consider `CCN(CC)CCn1cnc2c1c(=O)[nH]c(=O)n2Cc1ccccc1`, for which the max response, negative = inhibition is -4.34%.

For the molecule `CCOC(=O)C(C)n1cnc2c(nnn2-c2cccc(OC)c2)c1=O` (centres undefined), the max response, negative = inhibition is 1.99%.

Turning to `CC(C)c1cccc(-c2csc(C(O)c3ccccc3)n2)c1` (centres undefined), the max response, negative = inhibition is -9.83%.
